Read-out in assay [1]: solute carrier (SLC22A1), SLC22A1 (gene 6580)
Briefly: LTEA_HepaRG_SLC22A1: Life Technologies and Expression Analysis (LTEA) Assay for solute carrier (SLC22A1) using HepaRG (AID 2283524). The note with it: mRNA level, 48 h; actives raise or lower the signal. An outline of the steps:
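Transcript level of SLC22A1 quantified by qRT-PCR (normalized to three housekeeping genes) after 48 h chemical exposure of HepaRG cells, eight concentrations up to 100 µM, half-log steps, 0.5% DMSO vehicle. Gain or loss relative to DMSO fitted bidirectionally.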

Read-out in assay [2]: Pyruvate Dehydrogenase Kinase 4 (PDK4), PDK4 (gene 5166)
As to the kind of experiment: LTEA_HepaRG_PDK4: Life Technologies and Expression Analysis (LTEA) Assay for Pyruvate Dehydrogenase Kinase 4 (PDK4) using HepaRG (AID 2283525). The note with it: mRNA level, 48 h; actives raise or lower the signal. An outline of the steps:
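Readout is qRT-PCR of PDK4 transcript, normalized to three housekeeping genes, with bidirectional fitting against 0.5% DMSO vehicle. Differentiated HepaRG cells were treated 48 h in serum-free induction medium, duplicate wells, eight-point half-log series topping at 100 uM.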

Read-out in assay [3]: NAD(P)H dehydrogenase [quinone] 1 (NQO1), NQO1 (gene 1728)
As to the kind of experiment: LTEA_HepaRG_NQO1: Life Technologies and Expression Analysis (LTEA) Assay for NAD(P)H dehydrogenase [quinone] 1 (NQO1) using HepaRG (AID 2283526). The note with it: mRNA level, 48 h; actives raise or lower the signal. The essentials: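 In this assay, gene expression is read by qRT-PCR after 48 h exposure of HepaRG cells to eight concentrations (max 100 uM, half-log) in 0.5% DMSO. Each chemical runs in duplicate, and activity is scored relative to vehicle.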

Read-out in assay [4]: Nuclear factor erythroid 2-related factor 2 (Homo sapiens) (UniProt Q16236)
As to the kind of experiment: LTEA_HepaRG_NFE2L2: Life Technologies and Expression Analysis (LTEA) Assay for Nuclear factor erythroid 2-related factor 2 (NFE2L2) Transcription Factor using HepaRG (AID 2283527). The note with it: mRNA level, 48 h; actives raise or lower the signal. The essentials: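 NFE2L2 transcript level was read by qRT-PCR (housekeeping ACTB/GAPDH/POLR2A normalisation) after 48 h chemical treatment of HepaRG in serum-free induction medium. Duplicate 8-point half-log curves, top 100 uM, 0.5% DMSO vehicle; up- or down-regulation fitted against vehicle.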

Read-out in assay [5]: succinate dehydrogenase complex iron sulfur subunit B (SDHB), SDHB (gene 6390)
As to the kind of experiment: LTEA_HepaRG_SDHB: Life Technologies and Expression Analysis (LTEA) Assay for succinate dehydrogenase complex iron sulfur subunit B (SDHB) using HepaRG (AID 2283528). The note with it: mRNA level, 48 h; actives raise or lower the signal. An outline of the steps: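 HepaRG cells (~100,000/well, plated 48 h) exposed in duplicate for 48 h in serum-free induction medium to 8-point half-log series from 100 uM in 0.5% DMSO; mRNA by qRT-PCR normalised to ACTB, GAPDH, POLR2A; bidirectional fit versus DMSO.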

Read-out in assay [6]: Signal transducer and activator of transcription 3 (Homo sapiens) (UniProt P40763)
As to the kind of experiment: LTEA_HepaRG_STAT3: Life Technologies and Expression Analysis (LTEA) Assay for Signal transducer and activator of transcription (STAT3) using HepaRG (AID 2283529). The note with it: mRNA level, 48 h; actives raise or lower the signal. The essentials: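 STAT3 transcript quantified by qRT-PCR against three housekeeping genes (ACTB, GAPDH, POLR2A), fitted both directions relative to DMSO. HepaRG cultures exposed 48 h to eight half-log concentrations, top 100 uM, 0.5% DMSO, serum-free induction medium.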

Read-out in assay [7]: solute carrier (SLCO1B1), SLCO1B1 (gene 10599)
Briefly: LTEA_HepaRG_SLCO1B1: Life Technologies and Expression Analysis (LTEA) Assay for solute carrier (SLCO1B1) using HepaRG (AID 2283530). The note with it: mRNA level, 48 h; actives raise or lower the signal. An outline of the steps: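 Differentiated human HepaRG cells, plated 48 h, switched to serum-free induction medium and exposed in duplicate for 48 h to 8 half-log concentrations (top 100 uM) in 0.5% DMSO. SLCO1B1 mRNA by TaqMan qRT-PCR, normalized to ACTB/GAPDH/POLR2A.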

Read-out in assay [8]: sulfotransferase 2A1 (SULT2A1), SULT2A1 (gene 6822)
Briefly: LTEA_HepaRG_SULT2A1: Life Technologies and Expression Analysis (LTEA) Assay for sulfotransferase 2A1 (SULT2A1) using HepaRG (AID 2283531). The note with it: mRNA level, 48 h; actives raise or lower the signal. The essentials: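 Differentiated human HepaRG cells in serum-free induction medium were exposed for 48 h to eight half-log concentrations (top 100 uM, 0.5% DMSO). SULT2A1 mRNA was measured by qRT-PCR, normalized to ACTB, GAPDH and POLR2A, and fitted bidirectionally against DMSO.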

Read-out in assay [9]: Transforming Growth Factor (TGFA), TGFA (gene 7039)
As to the kind of experiment: LTEA_HepaRG_TGFA: Life Technologies and Expression Analysis (LTEA) Assay for Transforming Growth Factor (TGFA) using HepaRG (AID 2283532). The note with it: mRNA level, 48 h; actives raise or lower the signal. An outline of the steps: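 TGFA transcript quantified by qRT-PCR (Fluidigm arrays) against three housekeeping genes, after 48 hours chemical treatment of HepaRG cells. Top concentration 100 uM with half-log dilutions, 8 points, duplicates, 0.5% DMSO.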

Read-out in assay [10]: Transforming Growth Factor (TGFB1), TGFB1 (gene 7040)
Briefly: LTEA_HepaRG_TGFB1: Life Technologies and Expression Analysis (LTEA) Assay for Transforming Growth Factor (TGFB1) Transporter using HepaRG (AID 2283533). The note with it: mRNA level, 48 h; actives raise or lower the signal. The essentials: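 Differentiated human HepaRG cells in serum-free induction medium were exposed in duplicate for 48 h to eight concentrations (top 100 uM, half-log steps, 0.5% DMSO). TGFB1 mRNA was quantified by qRT-PCR, normalized to ACTB, GAPDH, POLR2A, and fitted bidirectionally against DMSO.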

Read-out in assay [11]: TIMP1, TIMP1 (gene 7076)
Briefly: LTEA_HepaRG_TIMP1: Life Technologies and Expression Analysis (LTEA) Assay for TIMP1 using HepaRG (AID 2283534). The note with it: mRNA level, 48 h; actives raise or lower the signal. An outline of the steps:
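Differentiated human HepaRG cells in serum-free induction medium were exposed 48 h to chemicals (8 half-log concentrations, top 100 uM, 0.5% DMSO). TIMP1 mRNA was quantified by TaqMan qRT-PCR, normalized to ACTB/GAPDH/POLR2A; bidirectional fit versus DMSO.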

Read-out in assay [12]: Tumor necrosis factor receptor 1 (TNFRSF1A), TNFRSF1A (gene 7132)
Briefly: LTEA_HepaRG_TNFRSF1A: Life Technologies and Expression Analysis (LTEA) Assay for Tumor necrosis factor receptor 1 (TNFRSF1A) using HepaRG (AID 2283535). The note with it: mRNA level, 48 h; actives raise or lower the signal. The essentials: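 Differentiated human HepaRG cells were exposed in duplicate for 48 h in serum-free induction medium to eight concentrations (top 100 uM, half-log steps, 0.5% DMSO). TNFRSF1A mRNA was quantified by qRT-PCR, normalized to ACTB, GAPDH and POLR2A, then fitted bidirectionally against DMSO.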

Read-out in assay [13]: Thyroid Hormone Responsive (THRSP), THRSP (gene 7069)
As to the kind of experiment: LTEA_HepaRG_THRSP: Life Technologies and Expression Analysis (LTEA) Assay for Thyroid Hormone Responsive (THRSP) using HepaRG (AID 2283536). The note with it: mRNA level, 48 h; actives raise or lower the signal. An outline of the steps: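 THRSP transcript quantified by Fluidigm qRT-PCR against three housekeeping genes after 48 h chemical exposure of HepaRG cells in serum-free induction medium; eight-point half-log series, top 100 uM, 0.5% DMSO vehicle, duplicate wells.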

Read-out in assay [14]: Cellular tumor antigen p53 (Homo sapiens) (UniProt P04637)
Briefly: LTEA_HepaRG_TP53: Life Technologies and Expression Analysis (LTEA) Assay for Tumor Protein P53 (TP53) using HepaRG (AID 2283537). The note with it: mRNA level, 48 h; actives raise or lower the signal. The essentials: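 Differentiated HepaRG cells in serum-free induction medium exposed 48 h in duplicate to 8 half-log concentrations, top 100 uM, 0.5% DMSO. TP53 mRNA by TaqMan qRT-PCR (Fluidigm), normalized to ACTB, GAPDH, POLR2A; fitted bidirectionally versus DMSO.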

Read-out in assay [15]: UDP glucuronosyltransferase (UGT1A1), UGT1A1 (gene 54658)
As to the kind of experiment: LTEA_HepaRG_UGT1A1: Life Technologies and Expression Analysis (LTEA) Assay for UDP glucuronosyltransferase (UGT1A1) using HepaRG (AID 2283538). The note with it: mRNA level, 48 h; actives raise or lower the signal. The essentials: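 mRNA induction or loss of UGT1A1, by TaqMan qRT-PCR, in duplicate HepaRG wells after 48 h exposure to half-log dilutions topping at 100 uM; DMSO (0.5%) served as baseline.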

Read-out in assay [16]: UDP glucuronosyltransferase (UGT1A6), UGT1A6 (gene 54578)
As to the kind of experiment: LTEA_HepaRG_UGT1A6: Life Technologies and Expression Analysis (LTEA) Assay for UDP glucuronosyltransferase (UGT1A6) using HepaRG (AID 2283539). The note with it: mRNA level, 48 h; actives raise or lower the signal. The essentials: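 Human HepaRG cells were dosed for 48 h in serum-free induction medium with 0.5% DMSO vehicle, eight-point half-log series from 100 uM, in duplicate. UGT1A6 mRNA was measured by qRT-PCR, normalized to ACTB, GAPDH, POLR2A, and fitted bidirectionally against DMSO.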

Read-out in assay [17]: X-box binding protein 1 (XBP1), XBP1 (gene 7494)
As to the kind of experiment: LTEA_HepaRG_XBP1: Life Technologies and Expression Analysis (LTEA) Assay for X-box binding protein 1 (XBP1) using HepaRG (AID 2283540). The note with it: mRNA level, 48 h; actives raise or lower the signal. An outline of the steps: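 Differentiated human HepaRG cells in serum-free induction medium were exposed in duplicate for 48 h to eight half-log concentrations up to 100 uM in 0.5% DMSO. XBP1 mRNA was quantified by qRT-PCR, normalised to ACTB, GAPDH and POLR2A, with bidirectional fitting against DMSO.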

The nature of assay [18]: LTEA_HepaRG_LDH_cytotoxicity: Cytotoxicity Assessment in the Life Technologies and Expression Analysis (LTEA) Assay (AID 2283563; active means hit-call score of the fitted dose curve at least 0.9, where 1 is the maximum;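 on AC50: LDH activity released into spent culture medium as a marker of cell death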). An outline of the steps: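 Differentiated human HepaRG cells, plated 48 h beforehand, were switched to serum-free induction medium and exposed for 48 h to eight half-log concentrations (top 100 uM) in 0.5% DMSO. LDH was measured in spent medium; activity was fitted relative to DMSO vehicle.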

Assay [19] in a line: TOX21_p53_BLA_p2_viability: Viability Assessment in the Tox21 HCT-116 p53 Agonism Beta-lactamase Assay, Phase 2 (AID 2283591; active means hit-call score of the fitted dose curve at least 0.9, where 1 is the maximum;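 further: compound exposure lasted 16 h at 37 °C; actives lower the ATP signal meaning cytotoxicity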). An outline of the steps:
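Cytotoxicity readout: CellTiter-Glo ATP luminescence, 30 min at room temperature, after the beta-lactamase read. Cells were HCT116 exposed 16 h at 37C to compounds pin-transferred at 217-fold dilution from DMSO stocks.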

Structures are written as SMILES. Inconclusive results are not listed. Some compounds were tested as several samples or in several runs, with calls that do not always agree. Active and inactive are the calls of the source. How the source made its calls, unless noted: active means hit-call score of the fitted dose curve at least 0.9, where 1 is the maximum; inactive means score below 0.9.

Sequence of Nuclear factor erythroid 2-related factor 2 (Homo sapiens) (Q16236 whole entry, looked up): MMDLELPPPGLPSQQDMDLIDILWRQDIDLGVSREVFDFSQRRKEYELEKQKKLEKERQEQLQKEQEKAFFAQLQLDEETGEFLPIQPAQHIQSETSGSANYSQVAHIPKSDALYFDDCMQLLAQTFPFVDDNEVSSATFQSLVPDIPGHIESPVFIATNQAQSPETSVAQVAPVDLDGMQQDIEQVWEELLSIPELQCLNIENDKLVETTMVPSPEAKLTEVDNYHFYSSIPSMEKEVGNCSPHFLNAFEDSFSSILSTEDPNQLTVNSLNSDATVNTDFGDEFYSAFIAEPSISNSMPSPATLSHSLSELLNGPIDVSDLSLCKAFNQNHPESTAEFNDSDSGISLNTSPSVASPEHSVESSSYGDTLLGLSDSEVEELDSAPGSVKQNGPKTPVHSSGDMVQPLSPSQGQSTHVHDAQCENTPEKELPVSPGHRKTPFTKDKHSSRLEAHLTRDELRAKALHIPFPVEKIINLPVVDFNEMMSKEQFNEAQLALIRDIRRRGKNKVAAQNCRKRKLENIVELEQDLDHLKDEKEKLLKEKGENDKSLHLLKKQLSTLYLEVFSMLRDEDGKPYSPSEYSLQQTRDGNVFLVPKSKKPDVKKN
Sequence of Cellular tumor antigen p53 (Homo sapiens) (P04637 whole entry, looked up): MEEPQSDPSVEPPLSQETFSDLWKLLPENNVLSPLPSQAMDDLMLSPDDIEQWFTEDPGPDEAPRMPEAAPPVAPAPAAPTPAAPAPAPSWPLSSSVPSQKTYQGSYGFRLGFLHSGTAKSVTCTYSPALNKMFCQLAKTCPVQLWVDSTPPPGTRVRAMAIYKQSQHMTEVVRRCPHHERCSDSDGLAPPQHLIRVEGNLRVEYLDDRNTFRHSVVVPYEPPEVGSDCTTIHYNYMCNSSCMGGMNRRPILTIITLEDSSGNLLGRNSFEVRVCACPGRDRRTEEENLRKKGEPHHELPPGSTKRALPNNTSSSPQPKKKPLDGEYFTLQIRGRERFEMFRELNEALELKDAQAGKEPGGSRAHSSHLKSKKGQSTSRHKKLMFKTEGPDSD
Sequence of Signal transducer and activator of transcription 3 (Homo sapiens) (P40763 whole entry, looked up): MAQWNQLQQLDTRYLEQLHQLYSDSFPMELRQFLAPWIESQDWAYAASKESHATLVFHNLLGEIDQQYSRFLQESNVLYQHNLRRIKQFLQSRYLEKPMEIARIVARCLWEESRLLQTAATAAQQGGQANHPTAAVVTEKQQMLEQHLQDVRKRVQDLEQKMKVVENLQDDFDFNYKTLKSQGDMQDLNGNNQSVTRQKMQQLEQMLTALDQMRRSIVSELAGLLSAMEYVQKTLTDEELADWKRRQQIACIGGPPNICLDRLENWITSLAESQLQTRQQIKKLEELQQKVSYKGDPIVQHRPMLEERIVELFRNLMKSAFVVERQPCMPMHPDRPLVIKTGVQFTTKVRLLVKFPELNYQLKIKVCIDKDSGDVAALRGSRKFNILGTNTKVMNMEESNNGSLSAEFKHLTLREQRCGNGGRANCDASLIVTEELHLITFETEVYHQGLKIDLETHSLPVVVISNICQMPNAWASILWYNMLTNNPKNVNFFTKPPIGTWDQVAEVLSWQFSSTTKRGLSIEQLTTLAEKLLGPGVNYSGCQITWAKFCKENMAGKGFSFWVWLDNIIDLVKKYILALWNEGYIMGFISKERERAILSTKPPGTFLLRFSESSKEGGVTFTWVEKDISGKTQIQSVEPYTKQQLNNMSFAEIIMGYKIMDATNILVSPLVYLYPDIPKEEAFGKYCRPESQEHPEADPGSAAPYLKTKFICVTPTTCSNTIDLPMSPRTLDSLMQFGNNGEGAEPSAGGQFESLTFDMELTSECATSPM

For orientation: AC50 means the concentration at which the activity in the assay is half-maximal. `Cc1cc(N=Nc2ccccc2C)ccc1N`: the AC50 was 4.83 µM (active) in assay [1]; 2.39 µM (active) in [2]; 9.92 µM (active) in assay [4]; 3.57 µM (active) in assay [7]; 12.8 µM (active) in assay [8]; 12.6 µM (active) in [9]. Further, the AC50 in assay [10] was 2.72 µM (active); in [13] it was 1.41 µM (active); in assay [14], 1.97 µM (active); in assay [15], 85.9 µM (active); in assay [16], 12.2 µM (active); in assay [17], 4 µM (active). The figures for the AC50 in assay [18] and in assay [19] were 5.21 µM (active) and 81 µM (active), respectively. The result in assay [3], in [5], in assay [6], in assay [11], in assay [12] and in [19] was inactive.

For the molecule `CC(C)(O)c1cnn2c(-c3ccc(F)c(-c4c(F)cccc4C#N)c3)cnc2n1`, the AC50 in assay [1] was 9.92 µM (active); in assay [4], 6.33 µM (active); in assay [9], 12.6 µM (active); in assay [15] it was 0.268 µM (active). Also, the call in assay [2], in assay [3], in [5], in [6], in assay [7] and in assay [8] was inactive. In addition, the result in assay [11], in assay [12], in [13], in assay [14], in assay [16] and in [17] was inactive. Further, the result in assay [18] and in [19] was inactive.

Consider `[O-][Cl+]O`, for which the result in assay [1], in [2], in assay [3], in [4], in [5] and in [6] was inactive. Moreover, the call in assay [7], in assay [8], in [9], in [10], in [11] and in assay [12] was inactive. For the same molecule, the outcome in assay [13], in assay [14], in [15], in assay [16], in assay [17] and in assay [18] was inactive. Moreover, the molecule was called inactive in assay [19].

The record behind these values is PubChem BioAssay (EPA / NIEHS).
